What was measured:
Assay in all cases: log2 ratio of Biotin-Ahx-Ub-VS probe labelling (fragment/DMSO); higher = less target engagement (more negative = stronger competition), active = hit call of the paper (q ≤ 0.05, log2 ratio ≤ -1)
Settings in all cases: compound concentration: 200 uM; treatment time: 3 h
[1] = molecular target: T1, USP42 (UniProt Q9H9J4)
T1 sequence (whole entry): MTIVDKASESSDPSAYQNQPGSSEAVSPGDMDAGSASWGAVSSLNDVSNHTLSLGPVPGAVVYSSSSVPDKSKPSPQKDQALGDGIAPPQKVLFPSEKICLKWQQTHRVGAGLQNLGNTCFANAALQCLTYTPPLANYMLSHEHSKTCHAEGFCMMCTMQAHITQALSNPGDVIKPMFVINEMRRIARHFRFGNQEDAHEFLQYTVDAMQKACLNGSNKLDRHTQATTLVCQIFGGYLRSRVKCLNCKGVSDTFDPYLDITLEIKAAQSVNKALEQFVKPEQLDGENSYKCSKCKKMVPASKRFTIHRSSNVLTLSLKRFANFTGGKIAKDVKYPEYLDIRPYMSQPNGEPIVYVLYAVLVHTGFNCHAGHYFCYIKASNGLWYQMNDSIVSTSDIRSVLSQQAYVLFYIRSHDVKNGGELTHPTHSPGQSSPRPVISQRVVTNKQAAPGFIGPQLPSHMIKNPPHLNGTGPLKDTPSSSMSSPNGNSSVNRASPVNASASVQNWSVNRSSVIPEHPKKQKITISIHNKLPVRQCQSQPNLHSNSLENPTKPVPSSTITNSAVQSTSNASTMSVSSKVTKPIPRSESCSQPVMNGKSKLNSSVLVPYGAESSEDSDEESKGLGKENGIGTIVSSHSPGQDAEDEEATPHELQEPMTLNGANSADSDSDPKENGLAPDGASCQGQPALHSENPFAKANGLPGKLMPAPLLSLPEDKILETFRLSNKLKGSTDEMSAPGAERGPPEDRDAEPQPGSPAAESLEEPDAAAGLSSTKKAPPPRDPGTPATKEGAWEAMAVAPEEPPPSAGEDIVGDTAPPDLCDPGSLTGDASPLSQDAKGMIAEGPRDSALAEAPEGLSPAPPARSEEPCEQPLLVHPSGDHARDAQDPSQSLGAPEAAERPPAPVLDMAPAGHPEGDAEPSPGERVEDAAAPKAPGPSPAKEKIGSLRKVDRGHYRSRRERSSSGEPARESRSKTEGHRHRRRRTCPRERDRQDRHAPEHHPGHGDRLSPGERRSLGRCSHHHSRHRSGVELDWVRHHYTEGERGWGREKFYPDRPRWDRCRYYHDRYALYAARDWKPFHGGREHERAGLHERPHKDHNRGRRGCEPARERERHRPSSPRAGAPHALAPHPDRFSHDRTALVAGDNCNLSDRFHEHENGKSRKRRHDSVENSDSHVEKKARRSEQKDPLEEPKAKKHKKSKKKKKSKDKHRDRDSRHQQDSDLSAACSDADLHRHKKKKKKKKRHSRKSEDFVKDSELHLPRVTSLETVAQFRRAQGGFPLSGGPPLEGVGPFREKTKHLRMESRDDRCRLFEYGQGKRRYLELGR
How it was run: (§1)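 Each value is an average log2 ratio of fragment to vehicle, tested by unpaired t-test. The underlying Spectronaut label-free quantities were global-median-normalised, and only proteins with ≥2 unique peptides were included. Triplicate HEK293T lysate samples (495 µg) were exposed to fragment at 200 µM or vehicle for 3 h, then to Biotin-Ahx-Ub-VS at 0.5 µM final for 1 h, before NeutrAvidin enrichment of labelled DUBs, LysC and trypsin digestion, and diaPASEF LC-MS/MS.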

[2] = molecular target: USP46 (UniProt P62068)
How it was run: as §1

[3] = molecular target: T2, USP47 (UniProt Q96K76)
T2 sequence (whole entry): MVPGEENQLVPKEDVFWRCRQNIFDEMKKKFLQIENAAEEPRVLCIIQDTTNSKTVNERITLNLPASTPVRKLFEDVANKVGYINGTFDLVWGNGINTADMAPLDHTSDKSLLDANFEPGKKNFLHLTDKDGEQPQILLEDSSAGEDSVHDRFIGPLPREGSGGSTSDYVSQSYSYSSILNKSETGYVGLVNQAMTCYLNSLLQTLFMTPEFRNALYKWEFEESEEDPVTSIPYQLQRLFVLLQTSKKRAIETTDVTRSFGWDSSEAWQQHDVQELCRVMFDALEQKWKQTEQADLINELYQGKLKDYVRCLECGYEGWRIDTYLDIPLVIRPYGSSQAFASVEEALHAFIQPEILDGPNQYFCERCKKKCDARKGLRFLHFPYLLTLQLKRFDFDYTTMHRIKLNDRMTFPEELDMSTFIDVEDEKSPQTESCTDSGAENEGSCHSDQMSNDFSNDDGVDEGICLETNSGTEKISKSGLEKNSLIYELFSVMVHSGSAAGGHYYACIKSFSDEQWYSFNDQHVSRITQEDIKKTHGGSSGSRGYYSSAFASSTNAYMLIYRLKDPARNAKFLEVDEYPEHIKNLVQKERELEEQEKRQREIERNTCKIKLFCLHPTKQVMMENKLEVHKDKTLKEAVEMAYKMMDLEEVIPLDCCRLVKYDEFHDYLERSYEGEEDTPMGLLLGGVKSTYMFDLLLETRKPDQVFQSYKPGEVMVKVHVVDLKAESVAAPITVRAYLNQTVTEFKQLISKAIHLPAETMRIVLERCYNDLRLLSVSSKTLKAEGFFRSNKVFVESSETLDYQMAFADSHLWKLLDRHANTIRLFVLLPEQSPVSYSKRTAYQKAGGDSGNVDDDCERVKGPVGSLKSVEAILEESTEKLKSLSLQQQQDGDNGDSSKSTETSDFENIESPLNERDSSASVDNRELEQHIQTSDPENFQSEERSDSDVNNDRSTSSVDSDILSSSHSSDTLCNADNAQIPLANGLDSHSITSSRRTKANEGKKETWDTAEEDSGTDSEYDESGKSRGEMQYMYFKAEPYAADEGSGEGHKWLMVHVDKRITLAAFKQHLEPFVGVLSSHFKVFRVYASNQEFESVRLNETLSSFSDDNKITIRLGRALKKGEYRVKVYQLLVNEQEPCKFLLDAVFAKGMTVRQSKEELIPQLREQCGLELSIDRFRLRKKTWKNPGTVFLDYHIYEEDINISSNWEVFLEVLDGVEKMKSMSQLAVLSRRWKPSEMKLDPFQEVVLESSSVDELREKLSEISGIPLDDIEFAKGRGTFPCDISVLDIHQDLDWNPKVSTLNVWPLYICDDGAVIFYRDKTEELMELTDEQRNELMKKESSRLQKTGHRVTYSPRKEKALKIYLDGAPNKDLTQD
How it was run: as §1

[4] = molecular target: T3, USP48 (UniProt Q86UV5)
T3 sequence (whole entry): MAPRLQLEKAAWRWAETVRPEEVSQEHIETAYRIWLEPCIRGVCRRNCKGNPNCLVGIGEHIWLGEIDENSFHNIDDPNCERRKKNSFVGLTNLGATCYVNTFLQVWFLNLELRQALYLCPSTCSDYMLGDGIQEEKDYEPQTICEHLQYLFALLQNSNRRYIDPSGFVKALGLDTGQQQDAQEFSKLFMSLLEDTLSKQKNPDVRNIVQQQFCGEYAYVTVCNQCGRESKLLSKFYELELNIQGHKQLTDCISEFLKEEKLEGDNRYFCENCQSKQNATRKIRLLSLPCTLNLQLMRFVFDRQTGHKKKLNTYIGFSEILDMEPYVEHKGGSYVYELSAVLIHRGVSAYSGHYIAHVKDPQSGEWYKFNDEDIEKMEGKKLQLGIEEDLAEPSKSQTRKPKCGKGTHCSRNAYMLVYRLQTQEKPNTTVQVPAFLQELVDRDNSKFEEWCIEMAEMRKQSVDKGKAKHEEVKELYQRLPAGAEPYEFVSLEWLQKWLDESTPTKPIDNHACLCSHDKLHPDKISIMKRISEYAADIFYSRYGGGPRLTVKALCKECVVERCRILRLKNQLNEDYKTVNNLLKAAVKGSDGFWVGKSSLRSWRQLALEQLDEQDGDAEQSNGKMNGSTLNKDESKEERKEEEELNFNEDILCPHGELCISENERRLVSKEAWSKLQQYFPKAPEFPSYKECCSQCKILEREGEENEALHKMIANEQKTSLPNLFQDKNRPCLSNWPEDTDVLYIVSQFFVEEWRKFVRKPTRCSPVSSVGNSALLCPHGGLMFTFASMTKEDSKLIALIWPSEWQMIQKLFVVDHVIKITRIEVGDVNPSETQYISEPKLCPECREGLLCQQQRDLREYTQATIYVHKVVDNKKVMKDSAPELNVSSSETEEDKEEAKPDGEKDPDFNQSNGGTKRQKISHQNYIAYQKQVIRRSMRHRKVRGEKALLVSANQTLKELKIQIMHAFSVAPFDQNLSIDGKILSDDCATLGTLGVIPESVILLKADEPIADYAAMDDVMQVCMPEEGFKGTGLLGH
How it was run: as §1

[5] = molecular target: T4, USP5 (UniProt P45974)
T4 sequence (whole entry): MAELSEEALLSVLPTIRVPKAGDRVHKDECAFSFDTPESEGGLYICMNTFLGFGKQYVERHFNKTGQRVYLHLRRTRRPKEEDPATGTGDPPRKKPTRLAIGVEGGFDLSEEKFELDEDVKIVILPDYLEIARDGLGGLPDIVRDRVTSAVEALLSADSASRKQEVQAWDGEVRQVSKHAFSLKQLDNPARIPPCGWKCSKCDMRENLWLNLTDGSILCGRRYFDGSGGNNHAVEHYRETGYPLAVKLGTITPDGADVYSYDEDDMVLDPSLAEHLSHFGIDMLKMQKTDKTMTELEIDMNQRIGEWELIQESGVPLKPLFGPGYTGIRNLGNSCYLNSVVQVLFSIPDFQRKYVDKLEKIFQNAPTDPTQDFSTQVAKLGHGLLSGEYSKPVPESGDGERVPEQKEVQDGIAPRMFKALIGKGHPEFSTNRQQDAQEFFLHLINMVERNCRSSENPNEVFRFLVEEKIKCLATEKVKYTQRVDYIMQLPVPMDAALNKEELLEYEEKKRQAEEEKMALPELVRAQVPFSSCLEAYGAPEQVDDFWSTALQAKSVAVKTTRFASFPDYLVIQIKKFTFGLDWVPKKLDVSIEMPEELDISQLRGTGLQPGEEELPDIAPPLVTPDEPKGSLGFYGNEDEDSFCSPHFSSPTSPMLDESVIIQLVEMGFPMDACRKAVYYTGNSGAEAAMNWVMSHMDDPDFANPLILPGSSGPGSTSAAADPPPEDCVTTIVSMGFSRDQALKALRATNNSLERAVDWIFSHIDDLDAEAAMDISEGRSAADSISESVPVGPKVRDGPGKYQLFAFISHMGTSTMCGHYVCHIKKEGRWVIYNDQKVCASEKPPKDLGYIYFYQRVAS
How it was run: as §1

[6] = molecular target: USP54 (UniProt Q70EL1)
How it was run: as §1

[7] = molecular target: USP7 (UniProt Q93009)
How it was run: as §1

[8] = molecular target: T5, USP8 (UniProt P40818)
T5 sequence (whole entry): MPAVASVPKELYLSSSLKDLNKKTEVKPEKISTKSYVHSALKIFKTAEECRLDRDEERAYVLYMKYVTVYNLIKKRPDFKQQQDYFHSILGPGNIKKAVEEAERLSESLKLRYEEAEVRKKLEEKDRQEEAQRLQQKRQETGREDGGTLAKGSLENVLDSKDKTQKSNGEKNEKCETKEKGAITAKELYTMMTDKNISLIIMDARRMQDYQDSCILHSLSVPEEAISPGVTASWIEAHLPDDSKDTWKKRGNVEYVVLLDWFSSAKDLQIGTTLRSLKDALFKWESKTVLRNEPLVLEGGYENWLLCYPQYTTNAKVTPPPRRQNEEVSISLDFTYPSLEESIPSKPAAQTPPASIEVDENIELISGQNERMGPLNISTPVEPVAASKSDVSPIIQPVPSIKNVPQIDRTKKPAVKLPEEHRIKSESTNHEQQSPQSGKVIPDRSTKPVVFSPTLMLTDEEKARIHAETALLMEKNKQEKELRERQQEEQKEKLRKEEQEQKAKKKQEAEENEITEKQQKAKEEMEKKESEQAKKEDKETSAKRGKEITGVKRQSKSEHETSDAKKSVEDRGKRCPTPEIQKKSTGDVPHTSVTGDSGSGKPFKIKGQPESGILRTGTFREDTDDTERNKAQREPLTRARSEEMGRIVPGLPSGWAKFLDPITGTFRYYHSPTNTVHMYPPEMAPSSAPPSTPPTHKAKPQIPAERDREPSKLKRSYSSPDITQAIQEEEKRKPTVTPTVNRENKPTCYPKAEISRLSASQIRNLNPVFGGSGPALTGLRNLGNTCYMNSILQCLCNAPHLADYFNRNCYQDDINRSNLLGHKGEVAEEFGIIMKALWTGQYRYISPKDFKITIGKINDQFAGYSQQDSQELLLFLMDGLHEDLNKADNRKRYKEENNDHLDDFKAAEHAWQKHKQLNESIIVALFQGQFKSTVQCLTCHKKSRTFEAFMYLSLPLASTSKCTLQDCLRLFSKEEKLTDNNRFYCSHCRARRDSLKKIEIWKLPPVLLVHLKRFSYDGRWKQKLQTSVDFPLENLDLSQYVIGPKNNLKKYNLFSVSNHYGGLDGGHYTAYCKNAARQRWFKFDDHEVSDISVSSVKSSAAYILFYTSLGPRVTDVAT
How it was run: as §1

[9] = molecular target: USP9X (UniProt Q93008)
How it was run: as §1

[10] = molecular target: UniProt O00487
How it was run: as §1

Measured: log2 ratio of Biotin-Ahx-Ub-VS probe labelling

Chain of USP7 (Q93009 whole entry, looked up): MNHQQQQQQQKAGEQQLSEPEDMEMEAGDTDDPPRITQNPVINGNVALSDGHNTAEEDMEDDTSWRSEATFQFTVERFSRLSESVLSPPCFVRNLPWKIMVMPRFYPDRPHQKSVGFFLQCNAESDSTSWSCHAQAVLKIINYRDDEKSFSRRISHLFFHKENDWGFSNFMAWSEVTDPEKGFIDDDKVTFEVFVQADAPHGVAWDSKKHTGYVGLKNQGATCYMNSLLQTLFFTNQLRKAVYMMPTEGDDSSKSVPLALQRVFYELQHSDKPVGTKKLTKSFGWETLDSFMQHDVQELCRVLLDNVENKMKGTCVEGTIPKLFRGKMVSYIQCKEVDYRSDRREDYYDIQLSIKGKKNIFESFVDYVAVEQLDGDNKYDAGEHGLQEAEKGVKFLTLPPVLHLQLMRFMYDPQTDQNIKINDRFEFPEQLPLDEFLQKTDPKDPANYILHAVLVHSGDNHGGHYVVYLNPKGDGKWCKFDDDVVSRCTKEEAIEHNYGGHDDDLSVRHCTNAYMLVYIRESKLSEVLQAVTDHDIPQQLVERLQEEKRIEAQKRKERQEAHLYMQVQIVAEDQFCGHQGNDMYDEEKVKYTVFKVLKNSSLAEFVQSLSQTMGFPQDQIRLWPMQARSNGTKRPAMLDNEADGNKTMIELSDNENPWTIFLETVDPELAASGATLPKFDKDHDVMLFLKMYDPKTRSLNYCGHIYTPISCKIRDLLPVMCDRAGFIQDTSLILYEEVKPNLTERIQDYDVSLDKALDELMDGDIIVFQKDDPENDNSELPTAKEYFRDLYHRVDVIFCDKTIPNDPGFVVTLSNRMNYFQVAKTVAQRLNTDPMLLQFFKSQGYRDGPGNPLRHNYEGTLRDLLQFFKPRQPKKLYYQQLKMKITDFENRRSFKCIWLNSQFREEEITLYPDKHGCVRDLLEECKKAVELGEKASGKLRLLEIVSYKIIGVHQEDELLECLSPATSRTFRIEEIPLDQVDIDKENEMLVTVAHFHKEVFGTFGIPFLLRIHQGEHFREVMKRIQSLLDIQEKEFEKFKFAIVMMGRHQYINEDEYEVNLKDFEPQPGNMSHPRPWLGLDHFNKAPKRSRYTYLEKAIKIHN
Chain of USP9X (Q93008 whole entry): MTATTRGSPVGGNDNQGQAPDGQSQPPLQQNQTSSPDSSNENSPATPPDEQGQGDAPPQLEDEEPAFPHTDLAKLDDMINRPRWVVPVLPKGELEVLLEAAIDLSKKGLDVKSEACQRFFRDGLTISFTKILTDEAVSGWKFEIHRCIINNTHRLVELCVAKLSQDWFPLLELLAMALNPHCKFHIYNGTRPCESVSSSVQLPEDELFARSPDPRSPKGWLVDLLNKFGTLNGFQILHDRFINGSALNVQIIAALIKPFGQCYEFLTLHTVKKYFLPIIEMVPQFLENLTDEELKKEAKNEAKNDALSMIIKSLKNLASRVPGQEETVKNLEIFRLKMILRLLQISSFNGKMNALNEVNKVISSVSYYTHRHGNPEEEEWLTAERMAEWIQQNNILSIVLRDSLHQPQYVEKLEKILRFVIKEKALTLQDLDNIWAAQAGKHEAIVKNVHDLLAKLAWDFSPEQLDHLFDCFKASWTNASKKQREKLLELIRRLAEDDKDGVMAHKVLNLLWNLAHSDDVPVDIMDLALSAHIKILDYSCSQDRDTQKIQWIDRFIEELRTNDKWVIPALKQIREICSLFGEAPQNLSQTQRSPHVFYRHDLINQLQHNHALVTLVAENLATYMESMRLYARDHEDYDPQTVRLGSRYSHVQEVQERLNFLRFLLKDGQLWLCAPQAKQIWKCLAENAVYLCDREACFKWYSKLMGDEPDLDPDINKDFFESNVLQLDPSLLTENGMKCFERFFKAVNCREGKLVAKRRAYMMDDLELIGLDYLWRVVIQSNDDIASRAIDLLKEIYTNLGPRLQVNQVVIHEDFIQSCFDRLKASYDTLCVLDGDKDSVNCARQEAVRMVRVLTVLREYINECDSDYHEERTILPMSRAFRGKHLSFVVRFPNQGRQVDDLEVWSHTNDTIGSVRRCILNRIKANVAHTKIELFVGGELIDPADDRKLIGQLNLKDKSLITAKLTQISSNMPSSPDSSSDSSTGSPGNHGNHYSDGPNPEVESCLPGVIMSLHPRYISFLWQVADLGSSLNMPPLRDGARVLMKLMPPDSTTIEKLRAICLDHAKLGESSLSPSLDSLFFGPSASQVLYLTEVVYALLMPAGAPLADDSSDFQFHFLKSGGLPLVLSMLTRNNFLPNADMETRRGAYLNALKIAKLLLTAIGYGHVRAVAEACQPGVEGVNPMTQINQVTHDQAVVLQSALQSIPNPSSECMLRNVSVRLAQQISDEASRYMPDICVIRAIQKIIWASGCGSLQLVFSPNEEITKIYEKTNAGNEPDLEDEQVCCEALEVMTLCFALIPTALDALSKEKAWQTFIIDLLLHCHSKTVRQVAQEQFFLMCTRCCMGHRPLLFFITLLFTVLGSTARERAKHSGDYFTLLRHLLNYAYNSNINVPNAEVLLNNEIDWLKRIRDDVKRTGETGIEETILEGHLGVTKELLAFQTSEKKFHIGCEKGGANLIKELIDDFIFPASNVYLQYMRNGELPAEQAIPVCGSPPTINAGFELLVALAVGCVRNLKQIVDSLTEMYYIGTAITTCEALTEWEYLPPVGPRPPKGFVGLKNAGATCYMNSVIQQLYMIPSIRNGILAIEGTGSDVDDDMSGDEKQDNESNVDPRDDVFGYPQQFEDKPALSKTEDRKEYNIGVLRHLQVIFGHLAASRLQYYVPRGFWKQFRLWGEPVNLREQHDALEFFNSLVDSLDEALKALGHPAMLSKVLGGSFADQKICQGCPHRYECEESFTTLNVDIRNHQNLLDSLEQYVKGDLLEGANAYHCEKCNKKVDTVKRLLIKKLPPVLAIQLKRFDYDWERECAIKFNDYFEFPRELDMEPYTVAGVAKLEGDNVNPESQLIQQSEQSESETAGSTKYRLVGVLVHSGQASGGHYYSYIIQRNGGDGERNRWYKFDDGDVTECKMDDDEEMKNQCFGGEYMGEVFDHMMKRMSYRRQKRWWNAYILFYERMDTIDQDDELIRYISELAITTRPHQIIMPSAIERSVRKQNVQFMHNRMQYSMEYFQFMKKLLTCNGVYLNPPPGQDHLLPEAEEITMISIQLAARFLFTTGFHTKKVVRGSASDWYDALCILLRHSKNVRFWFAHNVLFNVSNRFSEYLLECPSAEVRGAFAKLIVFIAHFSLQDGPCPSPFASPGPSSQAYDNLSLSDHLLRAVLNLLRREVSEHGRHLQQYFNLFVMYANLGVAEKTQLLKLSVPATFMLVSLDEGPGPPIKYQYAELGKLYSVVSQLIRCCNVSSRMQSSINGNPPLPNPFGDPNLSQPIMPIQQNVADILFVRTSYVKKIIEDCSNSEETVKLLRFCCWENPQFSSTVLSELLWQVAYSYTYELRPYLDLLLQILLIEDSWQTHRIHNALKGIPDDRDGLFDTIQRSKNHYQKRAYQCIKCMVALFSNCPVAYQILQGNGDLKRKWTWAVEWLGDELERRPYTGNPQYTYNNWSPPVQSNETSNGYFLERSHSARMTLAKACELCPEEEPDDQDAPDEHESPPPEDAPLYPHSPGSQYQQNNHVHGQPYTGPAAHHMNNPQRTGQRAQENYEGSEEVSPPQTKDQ
Chain of USP46 (P62068 whole entry): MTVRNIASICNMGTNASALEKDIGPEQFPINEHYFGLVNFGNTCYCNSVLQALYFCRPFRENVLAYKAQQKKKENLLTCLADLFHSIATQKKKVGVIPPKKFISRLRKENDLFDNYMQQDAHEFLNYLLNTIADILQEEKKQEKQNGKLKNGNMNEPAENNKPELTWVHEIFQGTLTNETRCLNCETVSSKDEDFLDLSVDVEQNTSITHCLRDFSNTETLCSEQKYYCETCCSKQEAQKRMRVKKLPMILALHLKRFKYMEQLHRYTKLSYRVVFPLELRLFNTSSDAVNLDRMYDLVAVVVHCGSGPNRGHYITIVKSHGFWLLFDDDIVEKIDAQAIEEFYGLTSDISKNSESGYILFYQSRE
Chain of UniProt O00487 (O00487 whole entry): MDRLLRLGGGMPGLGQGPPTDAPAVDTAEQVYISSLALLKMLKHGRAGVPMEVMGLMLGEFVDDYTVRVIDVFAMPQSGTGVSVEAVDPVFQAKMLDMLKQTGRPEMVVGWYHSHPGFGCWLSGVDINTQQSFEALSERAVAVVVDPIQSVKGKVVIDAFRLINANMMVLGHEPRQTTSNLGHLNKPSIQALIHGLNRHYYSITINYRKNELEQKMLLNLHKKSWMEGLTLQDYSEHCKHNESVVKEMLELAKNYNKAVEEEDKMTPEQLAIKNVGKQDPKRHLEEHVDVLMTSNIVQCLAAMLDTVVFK

Cc1cc(C(=O)NC2CCN(C(=O)CCl)CC2)no1
inactive: [1] -0.284 | [2] -0.048 | [3] -0.0545 | [4] -0.0815 | [5] 0.0506 | [6] -0.176 | [7] -0.222 | [8] -0.0431 | [9] -0.158 | [10] -0.138

Cc1ccc(C)c(NC(=O)CCl)c1
inactive: [1] 0.248 | [2] -0.456 | [3] -0.823 | [4] -0.558 | [5] -0.353 | [6] -0.00643 | [7] -0.537 | [8] -0.263 | [9] -0.374 | [10] -0.102

Cc1ncc2c(n1)CCN(C(=O)CCl)C2
inactive: [1] 0.492 | [2] -0.138 | [3] 0.296 | [4] -0.0668 | [5] -0.217 | [6] -0.303 | [7] -0.49 | [8] -0.102 | [9] -0.246 | [10] 0.0218

From the supplement of paper PMC11732987, “Enantioselective OTUD7B fragment discovery through chemoproteomics screening and high-throughput optimisation” (Communications Chemistry, 2025)
